Results filed as inconclusive are left out. A call without a number means that no potency is given here. Active and inactive are the calls of the source. The call rests on the fitted dose curve; in most records, active means well fitted curve in the direction sought with a large enough effect in the repeat runs; inconclusive means weak or mixed curves; inactive means no such curve, though single readings can be large; an effect the other way counts as inactive or inconclusive.
Assay: qHTS assay to identify small molecule antagonists of the retinoid acid receptor (RAR) signaling pathway - cell viability counter screen (AID 1159551); further: nearly all actives have a fitted effect of over 35% in size
Conditions: C3RL4 cells viability, ATP luminescence (CellTiter-Glo), 6 h; series mostly up to 92.4 µM
Outline: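 Cytotoxicity counter screen: ATP content quantified by CellTiter-Glo luminescence in C3RL4 cells treated 6 hr at 37 C with compound and retinol (1 uM final). Cells plated at 1,000/well and cultured overnight before dosing.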
Potency means the concentration at half of the fitted maximal effect.

SMILES | Potency | activity change, negative = cytotoxicity
ClC(c1ccccc1)(c1ccccc1)c1ccccc1 | inactive | 
CCOC=C(C(=O)OCC)C(=O)OCC | inactive | 
c1ccc2occc2c1 | inactive | 
CCCCNc1ccc(NCCCC)c2c1C(=O)c1ccccc1C2=O |  | 0.361% [at 19 µM] (inactive)
NC(=O)C1CO1 (centres undefined) | inactive | 
Cc1c(Cl)c(=O)oc2cc(O)ccc12 | inactive | 
CCCCCN=C(N)N/N=C/c1c[nH]c2ccc(OC)cc12 | 29.8 µM (active) | 
CCc1c(C)cc(N)c(CC)c1N | inactive | 
CCn1c2ccccc2c2ccccc21 | inactive | 
CCc1cccc(C)c1N(C(=O)C(=O)O)C(C)COC (centres undefined) | inactive | 
NCc1cccc(C2CCN(C(=O)c3ccc(C#Cc4ccccc4F)o3)CC2)c1 | 68.6 µM (active) | 
Cc1ccc(N=Nc2c(O)ccc3ccccc23)c(C)c1 | inactive | 
C/C=C/C(=O)OCC(C)C | inactive | 
N#CCCOCCC#N | inactive | 
O=C1OC2(c3ccccc31)c1ccc(O)c(Br)c1Oc1c2ccc(O)c1Br | inactive | 
COc1cc2ncnc(Nc3cccc(Cl)c3)c2cc1OC |  | 0.617% [at 19 µM] (inactive)
[Cl][Eu]([Cl])[Cl] | inactive | 

SMILES | Potency | activity change, negative = cytotoxicity
NCc1ccco1 | inactive | 
CC(C)(c1ccc(Oc2ccc(N)cc2)cc1)c1ccc(Oc2ccc(N)cc2)cc1 | inactive | 
CC(C)=NNC(N)=S | inactive | 
C=C(C)CCO | inactive | 
CN1CCN(C)CC1 | inactive | 
CC(=O)Nc1ccc(N=Nc2cc(C)ccc2O)cc1 | inactive | 
CCOC(=O)C1=NN(c2ccc(Cl)cc2Cl)C(C)(C(=O)OCC)C1 (centres undefined) | inactive | 
CCN(CC)c1ccc(C=O)cc1 | inactive | 
O=C(NCc1ncc(C(F)(F)F)cc1Cl)c1c(Cl)cccc1Cl | inactive | 
C=Cc1ccc(O)c(OC)c1 | inactive | 
CCCCCCCCOC(=O)c1cc(O)c(O)c(O)c1 | inactive | 
O=C1C=CC(=O)N1c1cccc(N2C(=O)C=CC2=O)c1 | 21.7 µM (active) | 
COCCC(=O)OC | inactive | 
C=C[Si](C)(C)Cl |  | -1.54% [at 8.39 µM] (inactive)
Cc1ccc(S(=O)(=O)C(I)I)cc1 | 43.3 µM (active) | 
C=C1C(CCl)(CCl)C2(Cl)C(Cl)C(Cl)C1(Cl)C2(Cl)Cl (centres undefined) | inactive | 
Cc1ccc(C=O)cc1 | inactive | 

Assay: qHTS assay to identify small molecule antagonists of the retinoic acid receptor (RAR) signaling pathway (AID 1159552; further: nearly all actives have a fitted effect of over 50% in size)
Conditions: C3RL4 RARE luciferase reporter, retinol-stimulated, 6 h; series mostly up to 92.4 µM
Outline: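 Cells of the C3RL4 line were seeded, incubated overnight, then dosed with compounds in DMSO followed immediately by retinol (1 uM final). Six hours later luciferase detection reagent went in; signal was measured after 30 min at RT.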

SMILES | Potency | activity, negative = inhibition
ClC(c1ccccc1)(c1ccccc1)c1ccccc1 | inactive | 
CCOC=C(C(=O)OCC)C(=O)OCC | inactive | 
CCCCNc1ccc(NCCCC)c2c1C(=O)c1ccccc1C2=O |  | -19% [at 19 µM] (inactive)
NC(=O)C1CO1 (centres undefined) | inactive | 
CCCCCN=C(N)N/N=C/c1c[nH]c2ccc(OC)cc12 | 13.3 µM (active) | 
CCn1c2ccccc2c2ccccc21 | inactive | 
CC(=O)[C@]1(O)Cc2c(O)c3c(c(O)c2[C@@H](O[C@H]2C[C@H](N)[C@H](O)[C@H](C)O2)C1)C(=O)c1ccccc1C3=O | 0.298 µM (active) | 
CCN(CC)c1ccc(N=Nc2ccccc2)cc1 | inactive | 
CCc1cccc(C)c1N(C(=O)C(=O)O)C(C)COC (centres undefined) | inactive | 
NCc1cccc(C2CCN(C(=O)c3ccc(C#Cc4ccccc4F)o3)CC2)c1 | 54.5 µM (active) | 
Cc1ccc(N=Nc2c(O)ccc3ccccc23)c(C)c1 | inactive | 
C/C=C/C(=O)OCC(C)C | inactive | 
N#CCCOCCC#N | inactive | 
O=C1OC2(c3ccccc31)c1ccc(O)c(Br)c1Oc1c2ccc(O)c1Br | inactive | 
CC(O)(c1ccc(Cl)cc1)c1ccc(Cl)cc1 | 61.1 µM (active) | 
CC(C)(c1ccc(Oc2ccc(N)cc2)cc1)c1ccc(Oc2ccc(N)cc2)cc1 | inactive | 
CN1CCN(C)CC1 | inactive | 
CC(=O)Nc1ccc(N=Nc2cc(C)ccc2O)cc1 | inactive | 
CCOC(=O)C1=NN(c2ccc(Cl)cc2Cl)C(C)(C(=O)OCC)C1 (centres undefined) | inactive | 
CCN(CC)c1ccc(C=O)cc1 | inactive | 
CCCCCCCCOC(=O)c1cc(O)c(O)c(O)c1 | inactive | 
O=C1C=CC(=O)N1c1cccc(N2C(=O)C=CC2=O)c1 | 10.9 µM (active) | 
COCCC(=O)OC | inactive | 
C=C[Si](C)(C)Cl |  | 83.8% [at 8.39 µM] (inactive)
Cc1ccc(S(=O)(=O)C(I)I)cc1 | 9.69 µM (active) | 

Reference: PubChem BioAssay (Tox21)
